Screening data: PubChem, National Center for Advancing Translational Sciences (NCATS)
KB-3-1 tox: qHTS assay for MDR1-selective chemotherapeutics: Primary screen using the parental adenocarcinoma cell KB-3-1; Potency, µM (series often up to 46.1 µM), hits mostly cytotoxic; KB-3-1 viability, CellTiter-Glo ATP luminescence, 72 h; 400,000 compounds, 1.4% hits; note: nearly all actives have a fitted effect of over 60% in size
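Luminescent ATP read-out (CellTiter-Glo) measures survival of drug-naive KB-3-1 cells after 72 h compound exposure at 37 °C. Titration series was screened from lowest to highest concentration, with DMSO vehicle plates as background controls.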
TDP1 cell CPT: qHTS for Inhibitors of human tyrosyl-DNA phosphodiesterase 1 (TDP1): qHTS in cells in presence of CPT; chicken DT40 Tdp1-/-;hTDP1 cells + 20 nM CPT, ATP luminescence, 48 h; Potency, µM (highest dose often 46.2 µM), for the others: top-dose activity change, negative = growth inhibition, usual class: inhibitors; 420,000 compounds, 12% hits; note: nearly all actives have a fitted effect of over 55% in size
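Chicken DT40 Tdp1-/- cells complemented with human TDP1, 400 cells/well, exposed to compounds plus 20 nM camptothecin for at least 48 h at 37 C; viability read as ATP content by CellTiter-Glo luminescence.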
DT40 TDP1 no CPT: qHTS for Inhibitors of human tyrosyl-DNA phosphodiesterase 1 (TDP1): qHTS in cells in absence of CPT; DT40 Tdp1-/- hTDP1 cells, no CPT, ATP luminescence, 48 h; Potency, µM (doses to about 46.2 µM), for inactives: top-dose activity change, negative = growth inhibition, hits mostly inhibitors; 420,000 compounds, 15% hits; note: nearly all actives have a fitted effect of over 55% in size
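Seeded 400 DT40-hTDP1 cells/well (vehicle DMSO, no 20 nM CPT); pinned compounds; ≥48 hr at 37 °C; CellTiter-Glo luminescence as viability measure.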
HT1080-NT tox: qHTS for induction of synthetic lethality in tumor cells producing 2HG: qHTS for the HT-1080-NT fibrosarcoma cell line; 360,000 compounds, 1.6% hits; Potency, µM (doses to about 46.1 µM), for inactives: at the top dose activity, negative = less viability, most hits filed as cytotoxic; HT-1080-NT fibrosarcoma viability, CellTiter-Glo ATP luminescence, 48 h;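 note: NT is the 2HG producing partner of a matched IDH1 knockdown line; 0% = DMSO-treated cells and -100% = media-only wells without cells; nearly all actives have a fitted effect of over 55% in size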
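Viability of the 2HG-overproducing fibrosarcoma line after 48 hours of compound exposure at 37 degrees C was determined by luminescence with CellTiter-Glo, and concentration-effect curves were then fitted and categorized.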
KB-V1 MDR tox: qHTS assay for MDR1-selective chemotherapeutics: Primary screen using the drug-selected MDR subline cells KB-V1. 400,000 compounds, 3.4% hits. KB-V1 MDR cells viability, CellTiter-Glo, 72 h. Potency, µM (highest dose often 46.1 µM), hits mostly cytotoxic; note: nearly all actives have a fitted effect of over 60% in size
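Cytotoxicity toward P-gp-expressing KB-V1 cells was determined as loss of CellTiter-Glo luminescence after 72 h at 37 degrees C. Compounds were tested in quantitative HTS format across a concentration range, with curves fitted to normalized data.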
HT1080 IDH1KD tx: qHTS for induction of synthetic lethality in tumor cells producing 2HG: qHTS for the HT-1080-IDH1KD cell line; HT-1080 IDH1 knockdown viability, ATP luminescence, 48 h; Potency, µM (series often up to 46.1 µM), for inactives: at the top dose activity, negative = toxicity, usual class: cytotoxic; 360,000 compounds, 2% hits;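 note: 0% = DMSO wells and -100% = cell-free medium wells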
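% activity derives from luminescence (CellTiter-Glo), normalised to DMSO and no-cell wells. HT-1080-IDH1KD cells, 750/well, had 48 h compound exposure at 37 °C.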
* = called active by the depositor; i = inactive; ? = inconclusive; . = no result given; [ ] = remark or other dose. The list is not random: actives were taken first. Their share in the collection is about 19%. Calls come from the whole dose curve; as a rule, active = well fitted curve in the direction sought with a large enough effect; inconclusive = small, poorly fitted or top-dose-only effect, or another doubt; inactive = no such curve, though single readings can be large; an effect the other way counts as inactive or inconclusive. Unless noted, % is set by controls: 0 for no effect and ±100 for the full control effect; potency is the fitted concentration of half-maximal effect.

SMILES | KB-3-1 tox | TDP1 cell CPT | DT40 TDP1 no CPT | HT1080-NT tox | KB-V1 MDR tox | HT1080 IDH1KD tx
CCN(C(=O)c1cccs1)c1nnc(-c2ccncc2)s1 | i | ? | ? | ? | 18.4µM* | 7.4%
O=c1c2ccccc2nc(COc2ccccc2)n1/N=C/c1ccc(O)cc1O | ? | ? | 23.1µM* | -26.4% | i | ?
COc1ccccc1NC(=O)CSc1oc(-c2cccs2)nc1S(=O)(=O)c1ccc(Br)cc1 | i | 23.1µM* | ? | . | i | .
O=S(=O)(NCC(c1cccnc1)N1CCN(Cc2ccccc2)CC1)c1cc(F)ccc1F (configuration not stated) | i | ? | -25.5% | -0.2% | i | 0.3%
CC(C)C(=O)N(Cc1ccccc1)c1ccccn1 | i | -15.7% | -11.1% | -15.5% | i | 1.0%[9.24 µM]
CCOC1=C2[C@@H](CN(S(=O)(=O)c3ccc(C)cc3)[C@H]2c2cccc3ccccc23)[C@H]2C(=O)NC(=O)[C@H]2C1 | i | ? | ? | -3.1% | i | -11.3%
CCN(CC)S(=O)(=O)c1ccc(NC(=O)c2ccc(Cl)nc2)cc1 | i | ? | 23.1µM* | -6.9% | i | -15.2%
CC(=O)c1c(N2CCN(CCO)CC2)nc(=S)n(-c2ccccc2)c1C | i | -2.7% | 13.8% | 0.5% | i | 5.2%
CCOC(=O)c1ccc2ncc(C(=O)OCC)c(NCCN(C)C)c2c1 | i | 2.6% | -16.4% | ? | i | 14.2%
Cc1ccccc1Cn1nnc2c(=O)[nH]c(C3CCN(C(=O)c4ccccc4Cl)CC3)nc21 | i | 16.4µM* | 25.9µM* | . | i | .
CCC1NC(=O)c2cccnc2-n2c1nc1cc(OC)c(OC)cc1c2=O (configuration not stated) | i | 5.8% | -4.3% | 0.6% | i | 9.2%
Cc1ccc(-c2nnc(N3CCC(C)CC3)c3ccccc23)cc1 | i | 13µM* | 8.2µM* | -15.5% | ? | -20.1%
CCOc1ccccc1NC(=O)CN1C(=O)NC(Cc2c[nH]c3ccccc23)C1=O (configuration not stated) | i | -4.3% | 1.6% | -4.6% | i | 0.4%
CCOc1ccc(CCN2C(=S)N([C@@H](CC(C)C)CN3CCCC3CN3C(=S)NC[C@@H]3CC(C)C)C[C@@H]2Cc2ccc(O)cc2)cc1 (some centres not stated) | ? | 18.4µM* | ? | -19.2% | ? | -19.6%
Cc1ccc(Nc2nc(-c3sc(N)nc3C)cs2)cc1 | i | -76.4% | ? | -3.7% | i | -0.4%
CN(CCCN1CCOCC1)C(=O)c1ccc2nc(Cc3cccc(Cl)c3)oc2c1 | i | ? | ? | -0.1% | i | 0.0%
CC1CCN(CC(O)Cn2c3ccccc3c3ccccc32)CC1 (configuration not stated) | i | -22.8% | ? | -26.4% | ? | -25.2%
CNC(=O)Cn1c(=O)c2cccn2c2ccc(F)cc21 | . | -2.9% | -4.9% | . | . | .
Cc1nc(N)sc1-c1csc(Nc2ccc(Cl)cn2)n1 | i | ? | ? | ? | 18.4µM* | ?
COc1ccc(C=C(c2nc3ccccc3s2)c2nc3ccccc3s2)cc1O | i | ? | 20.6µM* | ? | ? | ?
COc1ccc(-c2csc(/C=C/c3ccc4c(c3)OCO4)n2)cc1OC | i | ? | ? | -2.8% | i | -13.9%
O=C(Nc1nc(-c2ccccn2)cs1)C1COc2ccccc2O1 (configuration not stated) | i | 3.26µM* | 5.17µM* | ? | i | ?
CCOc1ccccc1C(=O)NC(C)CCc1ccccc1 (configuration not stated) | i | ? | 16.4µM* | 12.7% | ? | 7.6%
CCOc1ccc(NC(=O)Nc2cc(C(C)C)c(O)cc2C)cc1 | i | ? | ? | -11.9% | i | -0.3%
CCOc1ccc(CCN2C(=S)N([C@@H](CC(C)C)CN3CCC[C@@H]3CN3C(=S)NC[C@@H]3CC(C)C)C[C@@H]2Cc2ccc(O)cc2)cc1 | ? | 9.2µM* | 11.6µM* | 23.1µM* | i | 16.4µM*
SMILES | KB-3-1 tox | TDP1 cell CPT | DT40 TDP1 no CPT | HT1080-NT tox | KB-V1 MDR tox | HT1080 IDH1KD tx
Brc1ccc(C=C2C=c3ccccc3=C2)cc1 | i | 13.8% | -24.4% | . | i | .
COc1cc(NC(=O)CCc2nc3cccnc3n2Cc2cccs2)cc(OC)c1OC | i | 16.4µM* | 16.4µM* | . | i | .
COc1ccc(C2/C=C\CN(C(=O)Nc3ccccc3-c3ccccc3)CC(=O)N2Cc2ccc(F)cc2)cc1 (configuration not stated) | i | 23.1µM* | ? | -14.7% | ? | -20.2%
O=C(CSC1CCCCC1)Nc1nccs1 | i | -7.7% | -20.4% | 3.0% | i | -2.0%
O=C1CCC2c3[nH]c4ccccc4c3CCN12 (configuration not stated) | i | -11.5% | -29.9% | 2.8% | i | -9.3%
CCCCCOC(=O)CSc1nc2c(c(=O)[nH]c(=O)n2C)n1CCc1ccccc1 | i | ? | ? | 4.8% | i | 11.9%
COc1cc(C)c(CN2CCOc3ccc(C(O)c4cccnc4)cc3C2)cc1C (configuration not stated) | . | -5.2%[9.04 µM] | 18.4µM* | . | . | .
OC(c1cccc(Cl)c1)c1ncc(-c2ccc3ccccc3c2)[nH]1 (configuration not stated) | i | ? | ? | -27.4% | i | ?
O=C(O)CC1(CC(=O)Nc2ccc3c(c2)OCCCO3)CCCCC1 | i | 15.5% | 4.0% | 0.6% | i | 10.3%
